Results taken from PubChem BioAssay.
The source made the active and inactive calls.

Tests used:
[1] = test system: Plasmodium falciparum Sir2 (PF13_0152, Sir2A); assay: pfSir2 binders on small-molecule microarrays, primary screen, biochemical, small-molecule microarray, 635 nm fluorescence (AID 1098); conditions: small-molecule microarray binding, fluorescence 635 nm; higher = more signal;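 note: score merges spot fluorescence intensity with its signal-to-noise ratio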
[2] = small-molecule microarray binders of probe aDKK1, primary screen, biochemical, biotinylated probe, 635/667 nm fluorescence (AID 1099); conditions: higher = more signal;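 note: score merges 667nm spot fluorescence with signal to noise across triplicate slides; reference of the scale not given here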
[3] = small-molecule microarray binders of probe aCHRDL2, primary screen, biochemical, biotinylated probe, 635/667 nm fluorescence (AID 1100); conditions: higher = more signal
[4] = splicing luciferase reporter signal modulators, primary screen, spliceosome inhibition project, cell-based, HEK293, splice +/- reporter (AID 1101); conditions: luminescence, 24 h, higher = more signal, called active from +8 up or from −8 down;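 note: HEK293 cells carrying a splicing-competent luciferase reporter gene; test concentration not given here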
[5] = biological target: Fibroblast growth factor 10 (Homo sapiens) (UniProt O15520); assay: FGF10 binders on small-molecule microarrays, primary screen, biochemical, small-molecule microarray, 635 nm fluorescence (AID 1102); conditions: FGF10 binding, fluorescence 635 nm, higher = more signal
[6] = test system: glycogen synthase kinase-3 (GSK3A per assay name; protocol says GSK3B); assay: GSK3 binders on small-molecule microarrays, primary screen, biochemical, small-molecule microarray, 635 nm fluorescence, GSK3A (AID 1103); conditions: small-molecule microarray binding, fluorescence 635 nm; higher = more signal; note: the record names both GSK3A and GSK3B
[7] = biological target: Epidermal growth factor receptor (Homo sapiens) (UniProt P00533); assay: EGFR binders on small-molecule microarrays, primary screen, biochemical, small-molecule microarray, 635 nm fluorescence (AID 1104); conditions: EGFR binding, higher = more signal;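 note: score merges 667 nm emission intensity with spot signal to noise over triplicate slides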
[8] = biological target: Follistatin-related protein 3 (Homo sapiens) (UniProt O95633); assay: FSTL3 binders on small-molecule microarrays, primary screen, biochemical, small-molecule microarray, 635 nm fluorescence (AID 1105); conditions: FSTL3 binding, higher = more signal;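 note: score merges emission near 667 nm and signal to noise per printed spot across three slides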
[9] = biological target: Dickkopf-related protein 1 (Homo sapiens) (UniProt O94907); assay: DKK1 binders on small-molecule microarrays, primary screen, biochemical, small-molecule microarray, 635 nm fluorescence scan (AID 1106); conditions: DKK1 binding, higher = more signal;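 note: score merges emission near 667 nm with signal to noise over three replicate slides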
[10] = test system: Inhibin beta A chain (activin A); assay: INHBA (activin A) binders on microarrays, primary screen, biochemical, small-molecule microarray, 635 nm fluorescence scan (AID 1107); conditions: small-molecule microarray binding, higher = more signal;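 note: mouse activin A protein probed at 4.33 µg/mL on printed slides; score merges bound-protein fluorescence near 667 nm with spot signal-to-noise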

Chain of Dickkopf-related protein 1 (Homo sapiens) (O94907 whole entry, looked up): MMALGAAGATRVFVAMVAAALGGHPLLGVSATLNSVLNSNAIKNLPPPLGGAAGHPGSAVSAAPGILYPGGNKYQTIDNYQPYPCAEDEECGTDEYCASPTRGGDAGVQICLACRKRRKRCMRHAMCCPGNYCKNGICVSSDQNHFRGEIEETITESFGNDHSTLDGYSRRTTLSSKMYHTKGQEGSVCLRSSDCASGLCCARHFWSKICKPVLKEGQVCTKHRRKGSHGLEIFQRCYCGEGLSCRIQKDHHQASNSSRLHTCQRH
Chain of Fibroblast growth factor 10 (Homo sapiens) (O15520 whole entry, looked up): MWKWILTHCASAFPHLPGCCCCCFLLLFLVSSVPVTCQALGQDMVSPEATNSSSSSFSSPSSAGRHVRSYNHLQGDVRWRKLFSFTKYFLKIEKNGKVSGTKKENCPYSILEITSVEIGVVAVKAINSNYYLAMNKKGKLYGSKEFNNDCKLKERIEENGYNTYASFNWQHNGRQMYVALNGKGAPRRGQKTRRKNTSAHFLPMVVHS
Chain of Follistatin-related protein 3 (Homo sapiens) (O95633 whole entry, looked up): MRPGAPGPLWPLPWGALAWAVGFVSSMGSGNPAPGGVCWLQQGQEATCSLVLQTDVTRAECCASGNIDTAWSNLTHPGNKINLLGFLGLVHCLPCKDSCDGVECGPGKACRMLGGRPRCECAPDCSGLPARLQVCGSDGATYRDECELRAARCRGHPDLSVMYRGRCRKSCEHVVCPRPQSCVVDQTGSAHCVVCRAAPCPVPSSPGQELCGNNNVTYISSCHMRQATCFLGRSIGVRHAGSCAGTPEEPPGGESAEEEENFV
Chain of Epidermal growth factor receptor (Homo sapiens) (P00533 whole entry, looked up): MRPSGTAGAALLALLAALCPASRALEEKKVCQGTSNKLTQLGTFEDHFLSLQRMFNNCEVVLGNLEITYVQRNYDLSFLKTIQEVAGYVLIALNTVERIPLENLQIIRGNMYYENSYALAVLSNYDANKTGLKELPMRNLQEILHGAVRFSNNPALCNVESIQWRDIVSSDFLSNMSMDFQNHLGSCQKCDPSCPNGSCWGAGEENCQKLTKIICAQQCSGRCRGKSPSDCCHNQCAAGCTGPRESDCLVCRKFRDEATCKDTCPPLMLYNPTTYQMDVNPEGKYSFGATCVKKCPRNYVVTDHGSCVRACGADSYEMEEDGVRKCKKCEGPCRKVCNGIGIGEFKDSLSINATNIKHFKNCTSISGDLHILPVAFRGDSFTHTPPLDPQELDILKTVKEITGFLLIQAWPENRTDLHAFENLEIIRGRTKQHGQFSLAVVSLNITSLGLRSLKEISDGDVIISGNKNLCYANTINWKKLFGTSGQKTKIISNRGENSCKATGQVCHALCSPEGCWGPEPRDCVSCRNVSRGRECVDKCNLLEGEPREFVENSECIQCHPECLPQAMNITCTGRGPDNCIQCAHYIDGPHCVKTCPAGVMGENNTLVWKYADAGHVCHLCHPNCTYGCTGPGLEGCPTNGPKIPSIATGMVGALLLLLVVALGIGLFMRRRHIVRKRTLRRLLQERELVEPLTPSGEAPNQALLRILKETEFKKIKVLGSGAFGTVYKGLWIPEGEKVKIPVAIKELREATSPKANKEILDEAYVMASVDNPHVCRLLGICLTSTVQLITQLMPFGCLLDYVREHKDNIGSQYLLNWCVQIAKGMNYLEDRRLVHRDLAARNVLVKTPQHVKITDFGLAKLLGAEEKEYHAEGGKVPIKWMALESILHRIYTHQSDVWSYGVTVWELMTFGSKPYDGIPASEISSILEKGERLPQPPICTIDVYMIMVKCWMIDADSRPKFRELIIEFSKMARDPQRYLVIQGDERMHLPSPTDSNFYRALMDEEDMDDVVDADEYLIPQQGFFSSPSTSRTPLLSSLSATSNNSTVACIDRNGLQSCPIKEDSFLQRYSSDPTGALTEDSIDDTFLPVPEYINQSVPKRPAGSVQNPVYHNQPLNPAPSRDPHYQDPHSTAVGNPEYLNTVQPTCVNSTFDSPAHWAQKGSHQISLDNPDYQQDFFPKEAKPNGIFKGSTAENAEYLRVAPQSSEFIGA

Structure (SMILES) | composite z-score [1] | composite z-score [2] | composite z-score [3] | z-score [4] | composite z-score [5] | composite z-score [6] | composite z-score [7] | composite z-score [8] | composite z-score [9] | composite z-score [10]
Cc1ccc(C(C)CC(O)C2C=CC3C(=O)NC(=O)C3N2Nc2ccccn2)o1 (stereo not given) | 1.22 | 0.182 | -0.0866 | 0.802 (inactive) | 0.228 | 0.309 | 0.401 | 0.506 | 0.906 | 1.25
COC(=O)[C@@]1(Cc2ccc(OC)cc2)[C@H]2c3cc(C(=O)N(C)C)n(Cc4ccc(OC)c(OC)c4)c3C[C@H]2CN1C(=O)c1ccccc1 | 0.851 | 0.476 | 1.16 | -2.25 (inactive) | 0.81 | 1.28 | 0.149 | 0.943 | -0.649 | 0.807
CC(C)(C)OC(=O)CC[C@]1(C(=O)NCC(O)CO)N=C(c2ccc(OCCCO)cc2)O[C@H]1c1ccccc1CN=[N+]=[N-] (stereo not given in full) | 0.982 | 1.27 | 1.33 | 0.121 (inactive) | 1.5 | 0.554 | -0.256 | 0.676 | -0.0583 | 0.487
C=CC[C@]1(C(=O)NCCN2CCOCC2)N=C(c2ccc(OCCCO)cc2)O[C@H]1c1ccccc1N=[N+]=[N-] | 0.529 | 1.22 | 1.31 | -0.448 (inactive) | 1.08 | 0.287 | 0.327 | 1.05 | 0.283 | 1.6
COc1ccc([Si](C)(C)[C@H]2[C@H](CCO)O[C@@]3(C(=O)N(Cc4cccc(N5C(=O)c6cccc7cccc5c67)c4)c4ccccc43)[C@@H]2C)cc1 | 1.25 | -0.207 | 0.442 | -1.27 (inactive) | 0.668 | 0.149 | -0.437 | 0.277 | -0.701 | -0.345
CC1CC/C=C\[C@H]2OC34C=CCN(c5ccc6ccccc6c5)C(=O)[C@H]3N(CCCCCO)C(=O)[C@@H]4C2C(=O)O1 (stereo not given in full) | 0.207 | 0.207 | 0.62 | 0.375 (inactive) | -1.34 | -1.25 | 0.0445 | -0.213 | -1.58 | -0.522
CCCC[C@@H]1C[C@H]1[C@@H](NC(=O)c1ccccc1)c1ccccc1 | -0.563 | 0.599 | 0.781 | 0.308 (inactive) | -0.232 | -0.949 | -0.151 | 0.227 | -0.256 | 0.582
NC(=O)NCC#Cc1ccc2c(c1)[C@]1(C(=O)N2)[C@H](C(=O)NC[C@H](O)c2ccccc2)[C@H]2C(=O)O[C@H](c3ccccc3)[C@H](c3ccccc3)N2[C@@H]1c1ccccc1OCCO | 1.3 | -0.0611 | 0.729 | -0.416 (inactive) | 0.588 | -0.425 | 0.143 | -0.0845 | -1.04 | 0.286
COCCCNC(=O)[C@@]1(Sc2ccc(C)cc2)CC(=O)N(Cc2ccccc2)[C@@H]1c1ccc(CO)cc1 | 1.54 | 0.0112 | 0.144 | -0.74 (inactive) | -0.342 | -0.21 | -0.58 | -0.702 | -0.344 | -0.29
CCCNC(=O)[C@@]1(c2ccc([N+](=O)[O-])cc2)CC(=O)N(CC23CC4CC(CC(C4)C2)C3)[C@@H]1c1ccc(CO)cc1I | 0.441 | 0.563 | 0.195 | 1.58 (inactive) | 0.193 | 0.588 | 0.27 | 0.236 | 0.0305 | 0.655
O=C1O[C@@H](c2ccccc2)[C@@H](c2ccccc2)N2[C@@H](c3ccc(O)cc3)[C@]3(C(=O)Nc4ccc(C#CCCO)cc43)[C@@H](C(=O)N3CCCCCCC3)[C@H]12 | 1.83 | 1.7 | 1.07 | 0.62 (inactive) | 0.837 | 0.78 | 0.201 | 1.43 | 0.843 | 1.67
CCN(CC)c1ccc(N2CC=CC34O[C@@H]5C=CCOC(=O)[C@@H]5[C@H]3C(=O)N(CCCCCO)[C@@H]4C2=O)cc1 (stereo not given in full) | 1.85 | -0.0647 | 0.682 | 0.223 (inactive) | 0.126 | -0.453 | -1.53 | -1.22 | -0.413 | 1.1
COCCn1c(C(=O)N2CCCC2)cc2c1C[C@H]1CN(C(=O)c3ccccc3)[C@@](Cc3ccc(OC)cc3)(C(=O)OC)[C@@H]21 | 0.994 | 1.41 | 1.44 | -1.82 (inactive) | 0.344 | 0.194 | -0.224 | 0.682 | -0.223 | 1.06
CC(C)C(O)C1C=CC2C(=O)N(C)C(=O)C2N1N1CCCCC1 (stereo not given) | 1.61 | 0.184 | 0.674 | 1.15 (inactive) | 0.709 | 0.752 | 0.403 | 0.159 | 0.13 | 0.976
C=CCOC(=O)[C@H]1[C@@H]2C(=O)O[C@@H](c3ccccc3)[C@@H](c3ccccc3)N2[C@@H](c2ccc(OCCOC(=O)[C@@H]3C[C@@H]4C(=O)NCC(=O)N4[C@@H]3c3ccc(O)cc3)cc2)[C@]12C(=O)Nc1ccc(I)cc12 | 1.49 | -0.106 | 0.0065 | -0.0179 (inactive) | 1.2 | 1.3 | 1.14 | 1.34 | 0.873 | 0.141
C=C(CCCC)C(=O)CC[C@H](OC(=O)c1ccccc1-c1ccccc1C(=O)O)c1ccc(CO)o1 | 1.15 | -0.28 | -0.635 | 0.144 (inactive) | 1.51 | 1.1 | 0.264 | 1.2 | 1.02 | 0.64
O=C1C2C=CC(C(O)C3CC=CCC3)N(n3cnnc3)C2C(=O)N1Cc1ccccc1 (stereo not given) | 0.213 | -0.3 | 0.348 | 0.276 (inactive) | -0.644 | -0.406 | -1.64 | -1 | -0.746 | 0.672
C=CCN1C(=O)[C@]2(Cc3ccccc31)N=C(c1ccc(OCCCO)cc1)O[C@@H]2c1ccccc1 | 0.733 | 0.779 | 0.922 | 0.105 (inactive) | 1.43 | 0.881 | -0.0128 | 0.439 | 0.998 | 1.27
CC(=O)N1Cc2ccccc2C[C@@]2(N=C(c3ccc(OCCCO)cc3)O[C@H]2c2ccccc2)C1=O | 1.54 | 0.927 | 0.82 | -2.97 (inactive) | 1.16 | 1.09 | 0.361 | 1.19 | 0.653 | 1.03
C=CCNC(=O)[C@H]1[C@@H]2C(=O)O[C@@H](c3ccccc3)[C@@H](c3ccccc3)N2[C@@H](c2ccc(OCCO)cc2)[C@]12C(=O)N(C(=O)OCCOC)c1ccc(C#CC3(O)CCCCCC3)cc12 | 1.55 | 0.456 | 0.33 | -0.569 (inactive) | 1.42 | 1.31 | 1.02 | 1.48 | 1.23 | 1.18
C[N+](C)(C)CCCC[C@@H]1NC(=O)[C@@H]2C[C@H](C(=O)NCCCCCCNC(=O)CS)[C@H](c3cccc(OCCO)c3)N2C1=O | 1.58 | -0.209 | 0.111 | -0.451 (inactive) | 0.0947 | -0.755 | -1.01 | -0.0324 | 0.383 | 0.439
CC1CC/C=C\[C@H]2OC34C=CCN(CCN5CCOCC5)C(=O)[C@H]3N(CCCCCO)C(=O)[C@@H]4C2C(=O)O1 (stereo not given in full) | -0.31 | -0.605 | -0.824 | -0.282 (inactive) | -0.352 | -0.444 | -0.559 | -0.507 | -0.0732 | 1.01
C#C[C@H]1Oc2ccccc2S(=O)(=O)N2CCC[C@@H]12 | 0.578 | -0.215 | -0.0688 | 0.724 (inactive) | -0.0502 | 0.0695 | 0.354 | 0.712 | 1.29 | 1.74
C=C(CCCC)C(=O)CC[C@H](OC(C)=O)c1ccc(CO)o1 | 0.621 | -0.402 | -0.456 | -1.14 (inactive) | 0.123 | 0.2 | -0.567 | -0.139 | -0.0639 | 1.24
CC(C)(C)OC(=O)CC[C@@]1(C(=O)NCC(O)CO)N=C(c2ccc(OCCCO)cc2)O[C@@H]1c1ccccc1 (stereo not given in full) | 0.317 | 0.652 | 0.811 | -0.658 (inactive) | 0.989 | 0.0733 | -1.19 | -0.583 | -0.693 | 0.203
C=CCCN(CC#C[C@H]1Oc2ccccc2S(=O)(=O)N2CCC[C@@H]12)S(=O)(=O)c1ccc(C)cc1 | 0.327 | -0.342 | -0.289 | 3.09 (inactive) | 0.371 | 0.0464 | 0.185 | 0.485 | 0.435 | 1.45
